Source: PubChem BioAssay AID2535 (National Center for Advancing Translational Sciences (NCATS), 2010)
Calls of active or inactive are those of the source. Calls follow the shape of the dose curve; as a rule, active = well fitted curve in the direction sought with a large enough effect; inconclusive = small, poorly fitted or top-dose-only effect, or effect the other way, or another doubt; inactive = no such curve, though single readings can be large or run the other way.

Biological target: Pyruvate kinase PKLR (Homo sapiens) (UniProt P30613)
Sequence (P30613 whole entry, looked up): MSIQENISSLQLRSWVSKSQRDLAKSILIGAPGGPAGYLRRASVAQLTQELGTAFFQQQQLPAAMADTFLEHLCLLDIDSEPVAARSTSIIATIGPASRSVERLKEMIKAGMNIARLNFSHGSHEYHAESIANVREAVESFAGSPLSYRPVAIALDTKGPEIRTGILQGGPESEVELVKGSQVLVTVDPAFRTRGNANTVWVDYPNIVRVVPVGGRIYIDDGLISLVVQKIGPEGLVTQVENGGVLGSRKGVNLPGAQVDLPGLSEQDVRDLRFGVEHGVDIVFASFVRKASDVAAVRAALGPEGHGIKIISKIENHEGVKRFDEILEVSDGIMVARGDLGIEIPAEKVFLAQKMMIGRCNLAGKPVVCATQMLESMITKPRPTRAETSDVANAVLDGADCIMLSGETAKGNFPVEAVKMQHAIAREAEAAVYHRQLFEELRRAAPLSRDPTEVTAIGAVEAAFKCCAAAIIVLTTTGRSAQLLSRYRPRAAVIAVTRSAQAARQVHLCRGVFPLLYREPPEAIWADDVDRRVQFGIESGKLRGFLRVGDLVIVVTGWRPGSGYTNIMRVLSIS
Assay: Secondary Concentration-Response Assay for Activators of Human Liver Pyruvate Kinase: for Probe SAR
Conditions: purified hPK-L, ATP production, Kinase-Glo luminescence; series mostly up to 58.3 µM
From the text: NIH Chemical Genomics Center [NCGC]
Matthew G. Vander Heiden, M.D., Ph.D. [Harvard Medical School, 77 Avenue Louis Pasteur, Boston, MA 02115]
Human pyruvate kinase liver (hPK-L) enzyme was supplied as a highly purified (>95% pure) preparation from Harvard Medical School and assayed for its ability to generate ATP from ADP using phosphoenolpyruvate (PEP) as a substrate. ATP generation was detected in a coupled reaction by luciferase-mediated luminescence, an ATP-dependent process. Pyruvate kinase substrates, PEP and ADP, were present in the assay at Km and approximately 10-fold below Km respectively. The enzyme was assayed at an intermediate level of activity to screen for both inhibitors and activators.
NCGC Assay Protocol Summary for L-isoform:
Three uL of substrate mix (at r.t.) in assay buffer (50 mM Imidazole pH7.2, 50 mM KCl, 7 mM MgCl2, 0.01% Tween 20, 0.05% BSA) was dispensed into white solid bottom 1,536 well microtiter plates so that the final concentrations of substrates in the assay were 0.1 mM ADP and 0.5 mM PEP. 23 nL of compound were delivered by a pin tool and 1 uL of enzyme mix (final concentration of 0.1 nM) in assay buffer (4 degree Celsius) was added. Plates were incubated at room temperature for 1 hour. Two uL of detection mix (Kinase-Glo, Promega; at 4 degree Celsius protected from light) was added and luminescence read by a ViewLux (Perkin Elmer) at 1 second exposure/plate. Data were normalized to the uninhibited (row 31). Additionally, a no enzyme and 5-fold enzyme control was dispensed in row 32, split equally between the two conditions.

outcome, inactive:
O=C1CCc2cc([S+](=O)([O-])Nc3ccc(N[S+](=O)([O-])c4ccc5c(c4)CCC(=O)N5)cc3)ccc2N1
Cc1ccc(NS(=O)(=O)c2ccc3c(c2)oc(=O)n3C)cc1C
O=C1CCc2cc(S(=O)(=O)Nc3cccnc3)ccc2N1
O=S1(=O)N=C(Oc2cccc(Cl)c2)c2ccccc21
CSc1cc2c(s1)c1cnn(Cc3cccc(O)c3)c(=O)c1n2C
Cc1ccc(NS(=O)(=O)c2cc3c(cc2-c2cn[nH]c2)NC(=O)CO3)cc1C
O=C1c2ccccc2C(=O)N1C1CCCCC1
COc1ccc(NS(=O)(=O)c2ccc3c(c2)CCC(=O)N3)cc1
Cc1ccc(Nc2c(-c3ccc(C)s3)nc3ccccn23)cc1
COc1ccc(OC2=NS(=O)(=O)c3ccccc32)cc1
O=C1c2ccccc2C(=O)N1Cc1ccncc1
O=S(=O)(c1ccc2c(c1)OCCO2)N1CCN(S(=O)(=O)c2c(F)cccc2F)CC1
Cc1ccc(NS(=O)(=O)c2ccc(-c3ccccc3)cc2)cc1C
O=C1CCc2cc(S(=O)(=O)Nc3cccc(-c4ccccc4)c3)ccc2N1
Cc1ccc(NS(=O)(=O)c2ccc(F)cc2)cc1C
Cc1ccc(-c2nc3ccccn3c2Nc2ccccc2C)o1
Cc1ccc2nc(-c3ccc(C)o3)c(Nc3ccccc3)n2c1
Cc1ccc(NS(=O)(=O)c2cc3c(cc2Cl)CCC(=O)N3)cc1C
O=C1CCc2cc(S(=O)(=O)Nc3cc(F)cc(Cl)c3)c(F)cc2N1
O=C1c2ccccc2C(=O)N1c1ccc2ccccc2n1
Cc1c(Cl)cccc1NS(=O)(=O)c1cc2c(cc1F)NC(=O)CC2
Cc1ccc(NS(=O)(=O)c2ccc3c(c2)CC(=O)N3)cc1C
Cc1ccc2nc(-c3ccc(C)o3)c(Nc3ccc(F)cc3)n2c1
Cc1ccc(NS(=O)(=O)c2ccc3c(c2)n(C)c(=O)n3C)cc1C
COc1ccc(-c2nc3cccc(C)n3c2Nc2ccc(C)cc2)cc1
CSc1cc2c(s1)c1cnn(Cc3cccc(N)c3)c(=O)c1n2C
Cc1ccc(N[S+](=O)([O-])c2cc3c(cc2CCc2ccccc2)NC(=O)CO3)cc1C
O=C1CCc2cc(S(=O)(=O)Nc3ccc(Cl)cc3)ccc2N1
Cc1ccc(NS(=O)(=O)c2cc3c(cc2N2CCCCC2)NC(=O)CC3)cc1C
Cc1ccc2nc(-c3ccc(C)o3)c(NC3CCCC3)n2c1
O=C1CCc2cc(S(=O)(=O)Nc3cccc(Oc4ccccc4)c3)ccc2N1
Cc1ccc(NS(=O)(=O)c2ccc3c(ccn3C)c2)cc1C
Cc1cc(NS(=O)(=O)c2ccc3c(c2)CCC(=O)N3)ccc1F
Cc1ccc(NS(=O)(=O)c2ccc3c(c2)CCCC(=O)N3)cc1C
O=C1c2ccccc2C(=O)N1c1ccncc1
O=C1CCc2cc(S(=O)(=O)Nc3ccncc3)ccc2N1
O=C1c2ccccc2C(=O)N1c1cccnc1
CCNc1cccc(S(=O)(=O)N2CCN(S(=O)(=O)c3ccc4c(c3)OCCO4)CC2)c1
Cc1ccc(NC(=O)c2ccc3c(c2)CCC(=O)N3)cc1C
Cc1ccccc1Nc1c(-c2ccc(Cl)s2)nc2ccccn12
